Data from PubChem BioAssay AID1159580 (chemical genetic matrix, 2015).
The campaign covered roughly 5,500 compounds. About 2,000 (36%) were called active. Inconclusive results (about 18%) are left out. Some of the results follow. Unmarked numbers belong to inactive results. Cut-off read from the data, not from the text of the source: active = normalized growth mostly below about 0.91 (no sharp cut-off); inconclusive = no clear call, values can overlap the other calls; inactive = mostly above about 0.92.

Assay: chemical genetic growth profiling, strain panel (AID 1159580);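 note: tested at 20 µM; growth read once vehicle control cultures reached saturation at 30 °C; 1 = growth at the plate median or of vehicle wells; lower values mean less growth of the strain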
Conditions: S. cerevisiae deletion strains, growth OD

Q: Which normalized growth (locus YAL021C, strain ccr4, stronger effect = lower value) does the source give for C#C[C@]1(OC(C)=O)CCC2C3CCC4=C/C(=N\O)CCC4C3CC[C@@]21CC (stereo not given in full) here?
A: 0.823 (active)

Q: And the normalized growth (locus YAL026C, strain drs2, stronger effect = lower value)?
A: 0.921

Q: What about the normalized growth (locus YAL030W, strain snc1, stronger effect = lower value) of the same molecule?
A: 0.582 (active)

Q: And the normalized growth (locus YBL061C, strain skt5, stronger effect = lower value)?
A: 0.514 (active)

Q: And the normalized growth (locus YBR009C, strain hhf1, stronger effect = lower value)?
A: 0.403 (active)

Q: What about the normalized growth (locus YBR023C, strain chs3, stronger effect = lower value) of the same molecule?
A: 0.612 (active)

Q: What about the normalized growth (locus YBR171W, strain sec66, stronger effect = lower value) of the same molecule?
A: 0.944

Q: And the normalized growth (locus YBR231C, strain swc5, stronger effect = lower value)?
A: 0.333 (active)

Q: And the normalized growth (locus YBR279W, strain paf1, stronger effect = lower value)?
A: 0.879 (active)

Q: What about the normalized growth (locus YCL011C, strain gbp2, stronger effect = lower value) of the same molecule?
A: 0.476 (active)

Q: And the normalized growth (locus YCL016C, strain dcc1, stronger effect = lower value)?
A: 0.77 (active)

Q: What about the normalized growth (locus YCL061C, strain MRC1, stronger effect = lower value) of the same molecule?
A: 0.94

Q: And the normalized growth (locus YCL069W, strain vba3, stronger effect = lower value)?
A: 0.984

Q: And the normalized growth (locus YCR088W, strain abp1, stronger effect = lower value)?
A: 0.898 (active)

Q: And the normalized growth (locus YDL005C, strain med2, stronger effect = lower value)?
A: 0.41 (active)

Q: What about the normalized growth (locus YDL040C, strain nat1, stronger effect = lower value) of the same molecule?
A: 0.726 (active)

Q: And the normalized growth (locus YDR001C, strain nth1, stronger effect = lower value)?
A: 0.998

Q: And the normalized growth (locus YDR069C, strain doa4, stronger effect = lower value)?
A: 0.367 (active)

Q: And the normalized growth (locus YDR137W, strain rgp1, stronger effect = lower value)?
A: 0.242 (active)

Q: What about the normalized growth (locus YDR159W, strain sac3, stronger effect = lower value) of the same molecule?
A: 0.267 (active)

Q: And the normalized growth (locus YDR195W, strain ref2)?
A: 0.269 (active)

Q: And the normalized growth (locus YDR297W, strain sur2, stronger effect = lower value)?
A: 0.716 (active)

Q: And the normalized growth (locus YDR334W, strain swr1, stronger effect = lower value)?
A: 1

Q: And the normalized growth (locus YDR335W, strain msn5, stronger effect = lower value)?
A: 0.866 (active)

Q: And the normalized growth (locus YDR392W, strain spt3, stronger effect = lower value)?
A: 0.193 (active)

Q: And the normalized growth (locus YEL003W, strain gim4, stronger effect = lower value)?
A: 0.759 (active)

Q: And the normalized growth (locus YEL037C, strain rad23, stronger effect = lower value)?
A: 0.993

Q: What about the normalized growth (locus YEL061C, strain CIN8 (second series), stronger effect = lower value) of the same molecule?
A: 0.996

Q: What about the normalized growth (locus YER015W, strain faa2, stronger effect = lower value) of the same molecule?
A: 0.918 (active)

Q: And the normalized growth (locus YER016W, strain bim1, stronger effect = lower value)?
A: 0.599 (active)

Q: What about the normalized growth (locus YER111C, strain swi4, stronger effect = lower value) of the same molecule?
A: 1.01

Q: What about the normalized growth (locus YER155C, strain BEM2 (second series), stronger effect = lower value) of the same molecule?
A: 0.737 (active)

Q: And the normalized growth (locus YFR010W, strain ubp6, stronger effect = lower value)?
A: 0.761 (active)

Q: And the normalized growth (locus YGL167C, strain pmr1, stronger effect = lower value)?
A: 0.682 (active)

Q: What about the normalized growth (locus YGL173C, strain kem1, stronger effect = lower value) of the same molecule?
A: 0.817 (active)

Q: What about the normalized growth (locus YGL227W, strain vid30, stronger effect = lower value) of the same molecule?
A: 0.97

Q: And the normalized growth (locus YGL240W, strain doc1, stronger effect = lower value)?
A: 0.782 (active)

Q: What about the normalized growth (locus YGL253W, strain hxk2, stronger effect = lower value) of the same molecule?
A: 0.71 (active)

Q: And the normalized growth (locus YHR013C, strain ard1, stronger effect = lower value)?
A: 0.315 (active)

Q: What about the normalized growth (locus YHR027C, strain rpn1, stronger effect = lower value) of the same molecule?
A: 0.725 (active)

Q: And the normalized growth (locus YHR030C, strain SLT2, stronger effect = lower value)?
A: 0.671 (active)

Q: And the normalized growth (locus YHR079C, strain IRE1, stronger effect = lower value)?
A: 0.707 (active)

Q: And the normalized growth (locus YHR142W, strain chs7, stronger effect = lower value)?
A: 0.776 (active)

Q: What about the normalized growth (locus YJL092W, strain hpr5, stronger effect = lower value) of the same molecule?
A: 0.941

Q: And the normalized growth (locus YJL095W, strain BCK1 (second series), stronger effect = lower value)?
A: 0.503 (active)

Q: What about the normalized growth (locus YJL095W, strain BCK1, stronger effect = lower value) of the same molecule?
A: 0.605 (active)

Q: What about the normalized growth (locus YJL115W, strain asf1, stronger effect = lower value) of the same molecule?
A: 1.01

Q: And the normalized growth (locus YJL129C, strain trk1, stronger effect = lower value)?
A: 0.56 (active)

Q: What about the normalized growth (locus YJL154C, strain vps35, stronger effect = lower value) of the same molecule?
A: 0.994

Q: What about the normalized growth (locus YJL164C, strain tpk1, stronger effect = lower value) of the same molecule?
A: 0.469 (active)

Q: And the normalized growth (locus YJL166W, strain qcr8, stronger effect = lower value)?
A: 0.344 (active)

Q: And the normalized growth (locus YJL187C, strain SWE1, stronger effect = lower value)?
A: 0.582 (active)

Q: What about the normalized growth (locus YJR066W, strain TOR1, stronger effect = lower value) of the same molecule?
A: 0.863

Q: And the normalized growth (locus YKL160W, strain elf1, stronger effect = lower value)?
A: 0.495 (active)

Q: What about the normalized growth (locus YKR026C, strain gcn3, stronger effect = lower value) of the same molecule?
A: 0.99

Q: And the normalized growth (locus YKR091W, strain srl3, stronger effect = lower value)?
A: 0.941

Q: And the normalized growth (locus YLL001W, strain dnm1, stronger effect = lower value)?
A: 0.826 (active)

Q: And the normalized growth (locus YLL026W, stronger effect = lower value)?
A: 0.461 (active)

Q: And the normalized growth (locus YLL041C, strain sdh2, stronger effect = lower value)?
A: 0.775 (active)

Q: What about the normalized growth (locus YLR027C, strain aat2, stronger effect = lower value) of the same molecule?
A: 0.513 (active)

Q: What about the normalized growth (locus YLR113W, strain HOG1, stronger effect = lower value) of the same molecule?
A: 0.305 (active)

Q: And the normalized growth (locus YLR221C, strain rsa3, stronger effect = lower value)?
A: 0.638 (active)

Q: And the normalized growth (locus YLR258W, strain gsy2, stronger effect = lower value)?
A: 0.495 (active)

Q: What about the normalized growth (locus YLR262C, strain YPT6 (second series), stronger effect = lower value) of the same molecule?
A: 0.18 (active)

Q: What about the normalized growth (locus YLR320W, strain mms22, stronger effect = lower value) of the same molecule?
A: 0.558 (active)

Q: What about the normalized growth (locus YLR342W, strain FKS1, stronger effect = lower value) of the same molecule?
A: 0.518 (active)

Q: And the normalized growth (locus YLR357W, strain rsc2, stronger effect = lower value)?
A: 0.937

Q: What about the normalized growth (locus YLR370C, strain arc18, stronger effect = lower value) of the same molecule?
A: 0.785 (active)

Q: And the normalized growth (locus YLR384C, strain iki3, stronger effect = lower value)?
A: 1.01

Q: And the normalized growth (locus YML120C, strain ndi1, stronger effect = lower value)?
A: 0.471 (active)

Q: What about the normalized growth (locus YMR058W, strain fet3, stronger effect = lower value) of the same molecule?
A: 0.89 (active)

Q: What about the normalized growth (locus YMR125W, strain sto1, stronger effect = lower value) of the same molecule?
A: 0.884 (active)

Q: What about the normalized growth (locus YMR129W, stronger effect = lower value) of the same molecule?
A: 0.986

Q: And the normalized growth (locus YMR205C, strain PFK2, stronger effect = lower value)?
A: 0.358 (active)

Q: And the normalized growth (locus YMR231W, strain pep5, stronger effect = lower value)?
A: 0.45 (active)

Q: And the normalized growth (locus YNL071W, strain lat1, stronger effect = lower value)?
A: 0.476 (active)

Q: And the normalized growth (locus YNL183C, strain NPR1, stronger effect = lower value)?
A: 0.84

Q: And the normalized growth (locus YNL209W, strain ssb2, stronger effect = lower value)?
A: 0.846 (active)

Q: What about the normalized growth (locus YNL248C, strain rpa49, stronger effect = lower value) of the same molecule?
A: 0.996

Q: What about the normalized growth (locus YNL322C, strain KRE1 (second series), stronger effect = lower value) of the same molecule?
A: 1.01

Q: What about the normalized growth (locus YNR049C, strain mso1, stronger effect = lower value) of the same molecule?
A: 0.987

Q: What about the normalized growth (locus YOR001W, strain rrp6, stronger effect = lower value) of the same molecule?
A: 0.767 (active)

Q: What about the normalized growth (locus YOR070C, strain gyp1, stronger effect = lower value) of the same molecule?
A: 0.394 (active)

Q: And the normalized growth (locus YOR080W, strain dia2, stronger effect = lower value)?
A: 0.917

Q: What about the normalized growth (locus YOR083W, strain WHI5, stronger effect = lower value) of the same molecule?
A: 0.619 (active)

Q: And the normalized growth (locus YOR106W, strain vam3, stronger effect = lower value)?
A: 0.281 (active)

Q: And the normalized growth (locus YOR231W, strain MKK1, stronger effect = lower value)?
A: 0.673 (active)

Q: And the normalized growth (locus YOR265W, strain rbl2, stronger effect = lower value)?
A: 0.668 (active)

Q: And the normalized growth (locus YOR270C, strain vph1, stronger effect = lower value)?
A: 0.512 (active)

Q: What about the normalized growth (locus YOR290C, strain snf2, stronger effect = lower value) of the same molecule?
A: 0.563 (active)

Q: What about the normalized growth (locus YPL051W, strain arl3, stronger effect = lower value) of the same molecule?
A: 0.456 (active)

Q: What about the normalized growth (locus YPL078C, strain atp4, stronger effect = lower value) of the same molecule?
A: 0.835 (active)

Q: What about the normalized growth (locus YPL106C, strain sse1, stronger effect = lower value) of the same molecule?
A: 0.824 (active)

Q: What about the normalized growth (locus YPL240C, strain hsp82, stronger effect = lower value) of the same molecule?
A: 0.604 (active)

Q: And the normalized growth (locus YPL256C, strain CLN2, stronger effect = lower value)?
A: 0.752 (active)
